Screening results deposited in PubChem BioAssay by several laboratories.
Only some compounds are listed: those with a hit (about 1.4% of all), similar ones and a draw of the others.
Mtb hypoxia rep = PubChem AID 1159583; M. tuberculosis hypoxia-regulated fluorescent reporter, fluorescence; fluorescence inhibition, % (concentration not given with the values); actives 0.1% (n = 300,000); in the data active = fluorescence inhibition mostly above about 23%, no sharp cut-off; inactive = mostly below about 17%
BJeLR viability = MLPCN primary cell-based screen for lethality selective to Ras in HRASV12 cells; inhibition, % (test concentration not listed); BJeLR (HRASV12) viability, CellTiter-Glo ATP luminescence, 48 h; AID 1554, 2009; actives 0.17% (n = 300,000); in the data active = inhibition above about 50%
PrP 5UTR inh = inhibition of PrP 5' UTR reporter expression. cell-based PrP 5' UTR mRNA reporter, plate reader. inhibition, % (test concentration not listed). AID 488862, 2010. actives 0.35% (n = 340,000); in the data active = inhibition above about 52%; also: 0 = median of the neutral control wells
SARS 3CLpro inh = SARS-CoV 3CLpro protease inhibitors, primary screen, biochemical, quenched FRET; Replicase polyprotein 1ab (Severe acute respiratory syndrome coronavirus), P0C6X7; actives 0.14% (n = 290,000); AID 1706, 2009; inhibition, % at 6 µM; recombinant SARS-CoV 3CLpro, quenched FRET peptide cleavage; in the data active = inhibition above about 12%
RecA intein inh = Mtb RecA intein splicing inhibitors, primary screen, biochemical, fluorescence, HTS; Protein RecA (Mycobacterium tuberculosis (strain ATCC 25618 / H37Rv)), P9WHJ3; cell-free RecA intein splicing; inhibition, % (no concentration beside the values); actives 0.75% (n = 290,000); AID 2221, 2009; in the data active = inhibition above about 30%;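 also: 0% = vehicle wells and 100% = reference inhibitor control wells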
Target sequence (P9WHJ3 whole entry, looked up): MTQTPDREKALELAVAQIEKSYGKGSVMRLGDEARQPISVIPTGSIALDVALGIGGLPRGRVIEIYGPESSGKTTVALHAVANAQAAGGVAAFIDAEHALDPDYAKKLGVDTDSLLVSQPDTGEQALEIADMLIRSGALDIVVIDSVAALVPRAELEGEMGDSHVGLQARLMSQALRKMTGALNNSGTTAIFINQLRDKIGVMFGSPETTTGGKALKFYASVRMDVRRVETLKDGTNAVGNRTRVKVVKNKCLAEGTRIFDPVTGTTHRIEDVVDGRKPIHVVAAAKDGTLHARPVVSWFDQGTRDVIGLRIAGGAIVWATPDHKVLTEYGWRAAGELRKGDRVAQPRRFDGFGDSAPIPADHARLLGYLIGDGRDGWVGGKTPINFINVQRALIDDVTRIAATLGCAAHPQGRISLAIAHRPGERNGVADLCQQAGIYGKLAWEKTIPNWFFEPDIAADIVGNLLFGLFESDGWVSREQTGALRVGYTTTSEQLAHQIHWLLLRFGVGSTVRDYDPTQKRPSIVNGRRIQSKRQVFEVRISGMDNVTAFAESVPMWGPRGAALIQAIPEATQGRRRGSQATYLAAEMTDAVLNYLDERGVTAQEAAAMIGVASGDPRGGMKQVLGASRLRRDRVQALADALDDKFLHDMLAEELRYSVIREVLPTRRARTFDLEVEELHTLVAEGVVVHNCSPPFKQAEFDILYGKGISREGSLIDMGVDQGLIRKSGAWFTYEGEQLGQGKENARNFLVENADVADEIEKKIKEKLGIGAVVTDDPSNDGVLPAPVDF
PrPC surface inh = inhibitors of human cell surface prion protein PrPC, primary screen, cell-based, TR-FRET; TR-FRET read-out; inhibition, % at 13.8 µM; actives 0.43% (n = 370,000); AID 720596, 2013; in the data active = inhibition above about 24%; also: 0% = median of the test wells and 100% = reference compound wells
An asterisk follows results filed as active; . = no result shown; + = active, no number.

SMILES | Mtb hypoxia rep | BJeLR viability | PrP 5UTR inh | SARS 3CLpro inh | RecA intein inh | PrPC surface inh
C[Se]C[C@@H](N)C(=O)O | . | . | -21 | . | . | 6
CCN1CC2C3C(=O)N(C)C(=O)C3[C@](Cc3ccccc3)(C1=O)N2C(=O)c1ccc(Cl)c(Cl)c1 (stereo not given in full) | -3 | . | . | . | . | .
O=C(c1cncc(Br)c1)N1CCN(S(=O)(=O)c2ccccc2)CC1 | 7 | 5 | -14 | 3 | 0 | 6
COc1c2ccc(OCCC(C)=CC(=O)C=C(C)C)cc2nc2occc12 | -9 | . | . | . | . | .
Cc1ccc(OCC(=O)Oc2cccc(C)c2)cc1 | 6 | 2 | . | . | 7 | 7
CC1(CC(=O)N/N=C/c2ccc(OCc3ccc(Cl)cc3Cl)cc2)OCCCO1 | . | 17 | -5 | 0 | 39* | -1
CC(=O)C(=Nc1ccc(Cl)cc1Cl)NNc1cccc(Cl)c1 | . | 4 | 6 | 4 | 34* | -18
CC(=O)c1cccc(NC(=O)CCCOc2ccc(C)cc2)c1 | + | -10 | -31 | -1 | 2 | -2
CCC(C)N(CC(=O)Nc1cccc(C)c1C)C(=O)CCl (stereo not given) | 20 | 36 | -22 | -7 | 43* | .
CCN(CC)c1ccc2nc3c4ccccc4c(=O)cc-3oc2c1 | -7 | 9 | . | 0 | 0 | -9
CCOc1cc(C(=O)NN=Cc2cn(-c3ccccc3)nc2-c2cc3ccccc3o2)cc(OCC)c1OCC | 0 | . | . | . | . | .
O=C(Nc1ccc(Cl)cc1Cl)Nn1cnnc1 | 1 | 10 | -43 | -1 | -3 | -1
O=C(CSc1nnc(SCc2ccccc2)s1)NN=Cc1c[nH]c2ccccc12 | -1 | . | . | . | . | .
CCN(C(=O)CON=Cc1ccc(OC)cc1OC)c1c(N)n(Cc2ccccc2)c(=O)[nH]c1=O | 7 | . | . | . | . | .
CN[C@H]1CCc2cc(OC)c(OC)c(OC)c2-c2ccc(N(C)CC(OC)OC)c(=O)cc21 | 1 | 53* | . | -1 | -1 | -14
CCCCCCC[n+]1ccc(-c2cc[n+](CCCCCCC)cc2)cc1 | 81* | 1 | -42 | 3 | 5 | -62
O=c1[nH]c(=O)n([C@H]2C[C@H](O)[C@@H](CO)O2)cc1F | . | 93* | 35 | 0 | -2 | 12
CCN(CC)C(=O)c1cccc2c1C(=O)c1ccccc1-2 | 3 | -6 | -11 | 4 | . | -27
Cc1ccc(-c2cc(C(=O)NN=Cc3ccco3)[nH]n2)cc1 | 24 | . | . | . | . | .
CCOC(=O)/C(C#N)=C\c1ccc(O)c(OC)c1 | 6 | 4 | -9 | 0 | 40* | -7
CCCn1c(N)c(C(c2ccc(C(=O)OC)cc2)N2CCN(c3ccccc3)CC2)c(=O)[nH]c1=O (stereo not given) | 8 | -7 | -4 | -4 | 2 | 0
O=C(Nc1ccno1)Nc1ccc(Cl)cc1Cl | 58* | -9 | -14 | -1 | -1 | 7
CN(C)c1ccc(/C=N/NC(=O)Cn2nnc3ccccc32)cc1 | . | 17 | -43 | 10 | 2 | -8
O=C1COc2ccc(C(=O)CCl)cc2N1 | . | 0 | -20 | 5 | 32* | -2
CC[C@H](C)[C@@H]1OC(=O)[C@H](C(C)C)N(C)C(=O)[C@H](C(C)C)NC(=O)[C@@H](C)[C@@H](CCCC#CBr)OC(=O)[C@H](C(C)C)N(C)C(=O)C2CCCN2C1=O (stereo not given in full) | . | . | . | . | . | 6
SMILES | Mtb hypoxia rep | BJeLR viability | PrP 5UTR inh | SARS 3CLpro inh | RecA intein inh | PrPC surface inh
Cc1ccc(C(=O)OCC(=O)Nc2ccccc2)cc1S(=O)(=O)N1CCCCC1 | 35* | . | -8 | . | . | 1
O=C(COC(=O)C1CC2CCCC(C1)C2=O)Nc1ccc(F)c(Cl)c1 (stereo not given) | 22* | . | -15 | . | . | 1
COc1ccc(Cl)cc1C=NNC(=O)c1c(-c2ccccc2)noc1C | 0 | . | . | . | . | .
CC(=O)NC1N=C(C)N(c2ccccc2)C1=O (stereo not given) | . | 6 | -13 | 2 | 52* | 2
O=C(Nc1nc2ccccc2[nH]1)c1ccc([N+](=O)[O-])cc1 | -2 | 6 | -25 | 1 | -3 | -10
O=C(O)[C@@H](c1ccccc1)N1Cc2ccccc2C1=O | 0 | 4 | -1 | 0 | 32* | -3
O=C(/C=C/c1ccccc1)NC(NC(=S)Nc1cccc(Cl)c1)C(Cl)(Cl)Cl (stereo not given) | 2 | 1 | 79* | 7 | 6 | 10
CC(C)Oc1ccccc1C1CC(=O)Nc2cc3c(cc21)OCCO3 (stereo not given) | 5 | 64* | 61* | 8 | 2 | 14
CCOC(=O)c1ccc(NC(=O)C(C)N2C(=O)c3ccccc3C2=O)cc1 (stereo not given) | 16 | 1 | -10 | -2 | . | 3
CCOC(=O)/C(=C\c1cccnc1)C(=O)c1cc(C(C)=O)c(Nc2ccccc2)s1 | 20 | 53* | -21 | 6 | 21 | .
CSc1nnnn1CCn1nnnc1SC | -10 | -8 | -1 | 8 | -1 | 36*
S=c1[nH]nc(-c2ccco2)n1N=C/C=C/c1ccccc1 | 6 | . | . | . | . | .
CCCC(=O)N1CCN(c2ccc(NC(=O)c3ccc([N+](=O)[O-])o3)cc2Cl)CC1 | . | -9 | -61 | 5 | -1 | 40*
CCCSc1ccc(C2C3C(=O)N(C)C(=O)C3[C@]3(C(=O)OC)CCCN23)cc1OC (stereo not given in full) | 3 | . | . | . | . | .
Nc1cc(Cl)c2nonc2c1[N+](=O)[O-] | 40* | . | -22 | 0 | . | 56*
CCOC(=O)C1C2COc3ccc(Br)cc3C2N2C(=O)N(c3ccc(C)cc3)C(=O)[C@]12C (stereo not given in full) | -2 | . | . | . | . | .
CC(C)Sc1nc2c(c(=O)n(C)c(=O)n2C)n1Cc1ccc(Cl)cc1 | 38* | 12 | -13 | 4 | 5 | -3
COc1ccc(-c2nnc(NC(=O)c3ccc(S(=O)(=O)N4CCc5ccccc5C4)cc3)o2)cc1 | 4 | 76* | 31 | -4 | 2 | .
C#CCOCCOCCOCCNc1nc(N2CCN(C(=O)C(CCC(=O)O)n3cc(C(N)Cc4ccc(O)cc4)nn3)CC2)nc(N2CCN(C(=O)C(CCCCN)n3cc(C(N)C(C)CC)nn3)CC2)n1 (stereo not given) | 5 | . | . | . | . | .
CCN1/C(=C/c2ccc3ccccc3[n+]2CC)C=Cc2ccccc21 | . | 62* | 28 | -4 | -1 | -56
C#CCOCCOCCOCCNc1nc(N2CCN(C(=O)C(CCC(=O)O)n3cc(C(N)CO)nn3)CC2)nc(N2CCN(C(=O)C(CCC(=O)O)n3cc(C(N)CC(C)C)nn3)CC2)n1 (stereo not given) | 1 | . | . | . | . | .
O=C(Nc1cccc(OC(=O)c2ccc(Br)o2)c1)c1ccccc1 | 4 | -11 | -23 | -1 | 43* | -3
c1ccc2c(c1)[IH]c1ccccc1-2 | . | . | -11 | . | . | 35*
COc1ccc(/C=C/C(=O)Nc2ccc(OC)nc2)cc1 | -1 | -5 | -19 | 3 | . | -6
